activity, negative = inhibition and AC50 data for 60 molecules are collected here from PubChem BioAssay AID1851 (National Center for Advancing Translational Sciences (NCATS), 2009).

The whole screen tested about 16,000 compounds, of which about 5,100 (32%) were called active. Not shown: some 25% with an inconclusive outcome. Some of the results follow. Unmarked numbers belong to inactive results. Calls come from the whole dose curve; as a rule, active = well fitted curve in the direction sought with a large enough effect; inconclusive = small, poorly fitted or top-dose-only effect, or effect the other way; inactive = no such curve, though single readings can be large or run the other way.
% is set by controls: 0 for no effect and ±100 for the full control effect.

The target of the assay is Cytochrome P450 3A4 (Homo sapiens) (UniProt P08684). Kind of assay: Cytochrome panel assay with activity outcomes. The conditions noted are these: recombinant CYP, pro-luciferin dealkylation, luminescence, p450-cyp3a4; series mostly up to 57.1 µM.
Sequence of Cytochrome P450 3A4 (Homo sapiens) (P08684 whole entry, looked up): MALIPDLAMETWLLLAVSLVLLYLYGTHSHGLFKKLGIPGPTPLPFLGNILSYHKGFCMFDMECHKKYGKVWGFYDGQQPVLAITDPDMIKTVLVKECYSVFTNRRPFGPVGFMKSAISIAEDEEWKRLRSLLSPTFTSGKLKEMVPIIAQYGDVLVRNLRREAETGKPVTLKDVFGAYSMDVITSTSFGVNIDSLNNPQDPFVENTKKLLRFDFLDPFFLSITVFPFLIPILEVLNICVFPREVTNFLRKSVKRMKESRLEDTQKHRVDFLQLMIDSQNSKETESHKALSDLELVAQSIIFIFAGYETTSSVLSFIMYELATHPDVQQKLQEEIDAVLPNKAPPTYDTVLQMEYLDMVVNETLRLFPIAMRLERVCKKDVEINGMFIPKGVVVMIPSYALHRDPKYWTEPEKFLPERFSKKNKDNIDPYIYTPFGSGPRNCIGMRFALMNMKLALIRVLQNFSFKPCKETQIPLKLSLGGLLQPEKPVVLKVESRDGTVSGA
On to `O=C(CN1CCCC1)N/N=C/c1ccc(-c2cccc(Cl)c2)o1`, for which the activity, negative = inhibition is 13.8% [at 2.29 µM]. For `CCSc1nc2ccccc2n1C(=O)/C=C\c1ccc(OC)c(OC)c1`, the AC50 – broadly, the midpoint of the concentration-response curve, whichever way the signal moves – was 20 µM (active). With `O=C1CC(=O)C(n2cncn2)C(c2cccc(Cl)c2)C1` (stereo not given), the AC50 was 0.501 µM (active). Regarding `O=c1oc2cc(Oc3c([N+](=O)[O-])cc(C(F)(F)F)cc3[N+](=O)[O-])ccc2c2c1CCCC2`, the half-maximal activity concentration (AC50) is 14.1 µM (active). `CC[C@](N)(CCC(=O)O)C(=O)O`: the AC50 result was “inactive”. `O=C(NCCc1c[nH]c2ccccc12)[C@@H]1C[C@H]1[C@@H](NP(=O)(c1ccccc1)c1ccccc1)c1ccccc1`: the concentration at half-maximal activity (AC50) is 1.26 µM (active). Regarding `N[C@@H](CS(=O)O)C(=O)O`, the AC50 result is “inactive”. Regarding `Oc1ccccc1C1Nc2cccc3cccc(c23)N1`, the AC50 result is “inactive”. As to `Cn1c(=O)c2[nH]c(SCc3ccccn3)nc2n(C)c1=S`, the AC50 is 3.98 µM (active).

Consider `C[C@H]1O[C@@H](CC(=O)O)Cc2c1c(O)c1c(O)cc(-c3cc(=O)c4c(=O)c5c(c(=O)c=4c3=O)C[C@H](CC(=O)O)O[C@@H]5C)c(O)c1c2O`, for which the activity, negative = inhibition was -6.62% [at 11.4 µM]. On the same count and under the same terms, then `Nc1nc(C(=O)O)c(N=Nc2ccccc2)c(=O)[nH]1`, with -12.5% [at 11.4 µM]; and `c1ccc(CN2CC[C@@H](CNc3ncnc4ccccc34)C2)cc1`, with -19.3% [at 11.4 µM]. With `O=C(O)[C@H]1CN[C@H](C(=O)O)C1`, the AC50 entry was “inactive”. Same read-out and setting: then `Cc1nn2c([nH]c(=O)c3ccccc32)c1C=O`, with “inactive”; and `Nc1ccc(N(c2ccccc2)c2ccc(N)cc2)cc1`, with 1.78 µM (active).

As to `C[C@@H]1O[C@H](O[C@@H]2[C@H](C)O[C@H](O[C@@H]3[C@H](C)O[C@H](O[C@H]4CC[C@]5(C)[C@@H](CC[C@@H]6[C@H]5C[C@@H](O)[C@]5(C)[C@@H](C7=CC(=O)OC7)CC[C@]65O)C4)C[C@@H]3O)C[C@@H]2O)C[C@H](O)[C@@H]1O`, the activity, negative = inhibition was 0.67% [at 25.6 µM]. As for `CC1CCN(CCOc2cc(Cl)ccc2Cl)CC1`, the AC50 result was “inactive”. `CCOc1ccc(-c2c[n+](=O)c3c(n2[O-])CCCC3)c(OCC)c1`: the AC50 entry was “inactive”. For the molecule `C=CCSc1nn2c(=O)c3ccccc3nc2s1`, the AC50 was 20 µM (active). On to `COc1cc(OC)c(C#N)c(S(=O)(=O)Cc2ccccc2)c1`, for which the AC50 is 25.1 µM (active). For the molecule `Cc1ccc(CNC(=O)C2CC(c3ccccc3[N+](=O)[O-])=NO2)cc1` (stereo not given), the activity, negative = inhibition was -29.5% [at 2.29 µM].

Turning to `CCOC(=O)c1c(NC(=O)c2c(C)noc2C)sc2c1CCCCC2`, the AC50 entry was “inactive”. Regarding `COc1cccc(Cn2c(=O)c(-c3cn(C)c4ccccc34)nc3cnc(N4CCOCC4)nc32)c1`, the AC50 entry is “inactive”. With `CC(=O)OC[C@@H]1O[C@@H](O/N=C2/C[C@@H](O)[C@@H](O)[C@@H]3[C@@H]4C(=O)N(C[C@@H]5CCCO5)C(=O)[C@H]4CC[C@@H]23)[C@H](OC(C)=O)[C@H](OC(C)=O)[C@@H]1OC(C)=O`, the activity, negative = inhibition is -14.3% [at 11.4 µM].

Consider `Cc1ccc(N=CC2=C(O)CC(c3ccco3)CC2=O)cc1` (stereo not given), for which the AC50 result is “inactive”. Take `OC[C@@H](O)CN1CCN(c2ccccc2)CC1`: the AC50 entry was “inactive”.

On to `Nc1ccccc1SCc1csc(-c2ccc(Cl)cc2)n1`, for which the AC50 was 1 µM (active). As for `CCCCOC(=O)CSCC(=O)Nc1cc(C)on1`, the activity, negative = inhibition is -0.1% [at 11.4 µM]. Turning to `Cc1ccc(C(=O)NCc2ccc(N3CCN(C(=O)OC(C)(C)C)CC3)cc2)cc1`, the AC50 entry is “inactive”.

`Cn1c(=O)c2c(nc(NCCNc3nc4c(c(=O)n(C)c(=O)n4C)n3C)n2C)n(C)c1=O`: the activity, negative = inhibition was 8.34% [at 11.4 µM]. As to `O=C(Nc1ccccc1)N1CC2(CCN(C(=O)c3cnccn3)CC2)C1`, the AC50 entry was “inactive”.

Consider `CCc1nc(SCC(=O)N2CCCc3ccccc32)c2oc3ccccc3c2n1`, for which the half-maximal activity concentration (AC50) was 15.8 µM (active).

`c1cncc(-c2cncnc2NC2CCNCC2)c1`: the AC50 result was “inactive”. As to `N=c1nc(N2CCCCC2)cc(N)n1O`, the AC50 result is “inactive”. On to `CCn1c(COc2ccc(OC)cc2)nc2ccccc21`, for which the concentration at half-maximal activity (AC50) was 1.26 µM (active). In the case of `O=C(Cn1c(=O)n(Cc2ccco2)c(=O)c2c3c(sc21)CCCCC3)c1ccccc1`, the AC50 was 14.1 µM (active). On the same count and under the same terms, the same measure for `C[N+](C)(C)CC[N+]1(C)Cc2c(Cl)c(Cl)c(Cl)c(Cl)c2C1`: “inactive”.

In the case of `C/C(=N/O)[C@@H]1C[C@H](CC(=O)O)C1(C)C`, the activity, negative = inhibition was -25.4% [at 11.4 µM]. For `Cn1cc(-c2nc3cnc(N4CCNCC4)nc3n(CCc3ccccc3)c2=O)c2ccccc21`, the AC50 is 12.6 µM (active).

On to `CC(C)CSC[C@@H]1O[C@H](n2cnc3c(N)nccc32)[C@H](O)[C@@H]1O`, for which the activity, negative = inhibition was -25.4% [at 11.4 µM]. Regarding `Cc1c(NCc2cc(Cl)ccc2O)c(=O)n(-c2ccccc2)n1C`, the AC50 was 14.1 µM (active). With `CC1(C)OCC([C@H](O)C2=CCCCC2=O)CO1`, the activity, negative = inhibition is -7.04% [at 11.4 µM]. Regarding `CCOC(=O)CSCC(NC(=O)OC(C)(C)C)C(=O)OCC` (stereo not given), the AC50 entry is “inactive”. Consider `Nc1nc(SCc2ccccc2Cl)cc(C(=O)O)n1`, for which the activity, negative = inhibition was -1.56% [at 11.4 µM]. Consider `COC(=O)CSC(C(=O)Nc1ccc(C)c(C)c1)c1ccccc1` (stereo not given), for which the AC50 is 3.98 µM (active). As to `O=C(O)c1cc(-c2ccc(-c3ccccc3)cc2)nc2cc3ccccc3cc12`, the activity, negative = inhibition was 2.43% [at 11.4 µM].

Consider `N#Cc1cccc(NC(=O)N2CCCC3(CCN(C(=O)c4cc(C(F)(F)F)cc(C(F)(F)F)c4)CC3)C2)c1`, for which the AC50 is 10 µM (active). For the molecule `Cc1cnc(CNc2ccnc(-c3cccc(NS(C)(=O)=O)c3)n2)cn1`, the half-maximal activity concentration (AC50) is 15.8 µM (active).

On to `COc1ccccc1-c1ccc2ncnc(NCCN3CCOCC3)c2c1`, for which the AC50 was 7.94 µM (active). Turning to `Nc1cccc2cc(S(=O)(=O)Nc3ccc(C(=O)O)cc3)ccc12`, the activity, negative = inhibition is -7.54% [at 11.4 µM]. For the molecule `COc1ccc(C(=O)C(OC(=O)CNC(=O)c2ccco2)c2ccccc2)cc1` (stereo not given), the AC50 was 14.1 µM (active). Consider `COc1ccc(OCCNS(=O)(=O)c2ccc3oc4ccccc4c3c2)cc1`, for which the AC50 is 7.08 µM (active). Turning to `N=C(N)SCCc1cnc[nH]1`, the AC50 was 15.8 µM (active). `Cc1noc(C)c1CS(=O)(=O)c1ccc(Br)cc1`: the AC50 was 15.8 µM (active). On to `FC(F)(F)c1ccccc1-c1cncnc1NCc1cccnc1`, for which the AC50 is 0.631 µM (active). Consider `N#Cc1cccc(C(c2nnnn2C2CCCC2)N2CCCCCC2)c1` (stereo not given), for which the AC50 was 5.01 µM (active).

For `COc1ccc(CC(=O)NC(=S)Nc2ccc(S(=O)(=O)NC(C)(C)C)cc2)cc1`, the AC50 was 6.31 µM (active). Turning to `CCN1C(=O)[C@H]2[C@H]3[C@H](O)[C@H](O)C/C(=N/OC[C@@H](O)[C@H]4O[C@H]5OC(C)(C)O[C@H]5[C@@H]4O)[C@@H]3CC[C@@H]2C1=O`, the activity, negative = inhibition is -16.2% [at 11.4 µM]. `O=C(Nc1cccc(C(F)(F)F)c1)c1ccc(Cn2cc(Br)cn2)o1`: the activity, negative = inhibition is -0.795% [at 2.29 µM]. With `Cn1c(=O)c2[nH]c(-c3ccc(S(=O)(=O)O)cc3)nc2n(C)c1=O`, the AC50 result is “inactive”.
